This note sets out measurements from the supplement of paper PMC8728848.

Holding throughout (experiment): glycan array binding signal (z-score within array); higher = stronger binding
Common to all, as to details: glycan notation: IUPAC condensed, linker removed

For test [1], the system named is Neu5Ac(a2-6)Gal(b1-4)GlcNAc(b1-3)Gal(b1-3)GlcNAc. A digest of the protocol: (§1)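 Negative Z-scores can be read as non-binding. The Z-score is calculated within each array and then averaged across arrays of one protein sequence at different concentrations or buffers and across linkers. Arrays, 3228 in all, were curated from the Consortium for Functional Glycomics database and kept only where the protein sequence was available.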

The subject of test [2] is Neu5Ac(a2-6)Gal(b1-4)GlcNAc(b1-3)Gal(b1-4)[Fuc(a1-3)]GlcNAc(b1-3)Gal(b1-4)[Fuc(a1-3)]GlcNAc. A digest of the protocol:
as §1

Test [3] concerns Neu5Ac(a2-6)Gal(b1-4)GlcNAc6S. In a few lines: as §1
A further test has as its system Neu5Ac(a2-6)Gal(b1-4)Glc. A digest of the protocol:
as §1

Test [4] concerns Neu5Ac(a2-6)Gal(b1-4)GlcNAc. In a few lines:
as §1

Test [5] has as its system Neu5Ac(a2-6)Gal(b1-4)GlcNAc(b1-6)[Gal(b1-3)]GalNAc. A digest of the protocol: as §1
Test [6] relates to Neu5Ac(a2-6)Gal(b1-4)GlcNAc(b1-2)[Neu5Ac(a2-6)Gal(b1-4)GlcNAc(b1-4)]Man(a1-3)[GlcNAc(b1-4)][Neu5Ac(a2-6)Gal(b1-4)GlcNAc(b1-4)Man(a1-6)]Man(b1-4)GlcNAc(b1-4)GlcNAc. In a few lines:
as §1

The subject of test [7] is Neu5Ac(a2-6)Gal(b1-4)GlcNAc(b1-3)Gal(b1-4)GlcNAc(b1-3)Gal(b1-4)GlcNAc(b1-2)Man(a1-3)[Neu5Ac(a2-6)Gal(b1-4)GlcNAc(b1-3)Gal(b1-4)GlcNAc(b1-3)Gal(b1-4)GlcNAc(b1-2)Man(a1-6)]GalNAc. In a few lines: as §1
The subject of test [8] is Neu5Ac(a2-6)Gal(b1-4)GlcNAc(b1-3)Gal(b1-4)GlcNAc(b1-3)[Neu5Ac(a2-6)Gal(b1-4)GlcNAc(b1-3)Gal(b1-4)GlcNAc(b1-6)]GalNAc. In a few lines:
as §1

In test [9] the test system is Neu5Ac(a2-6)Gal(b1-4)GlcNAc(b1-3)Gal(b1-4)GlcNAc. In a few lines:
as §1

The full list was thinned out, with the strongest signals kept by preference.

Sequence of C3b (Homo sapiens), P01024 (P01024 23-667): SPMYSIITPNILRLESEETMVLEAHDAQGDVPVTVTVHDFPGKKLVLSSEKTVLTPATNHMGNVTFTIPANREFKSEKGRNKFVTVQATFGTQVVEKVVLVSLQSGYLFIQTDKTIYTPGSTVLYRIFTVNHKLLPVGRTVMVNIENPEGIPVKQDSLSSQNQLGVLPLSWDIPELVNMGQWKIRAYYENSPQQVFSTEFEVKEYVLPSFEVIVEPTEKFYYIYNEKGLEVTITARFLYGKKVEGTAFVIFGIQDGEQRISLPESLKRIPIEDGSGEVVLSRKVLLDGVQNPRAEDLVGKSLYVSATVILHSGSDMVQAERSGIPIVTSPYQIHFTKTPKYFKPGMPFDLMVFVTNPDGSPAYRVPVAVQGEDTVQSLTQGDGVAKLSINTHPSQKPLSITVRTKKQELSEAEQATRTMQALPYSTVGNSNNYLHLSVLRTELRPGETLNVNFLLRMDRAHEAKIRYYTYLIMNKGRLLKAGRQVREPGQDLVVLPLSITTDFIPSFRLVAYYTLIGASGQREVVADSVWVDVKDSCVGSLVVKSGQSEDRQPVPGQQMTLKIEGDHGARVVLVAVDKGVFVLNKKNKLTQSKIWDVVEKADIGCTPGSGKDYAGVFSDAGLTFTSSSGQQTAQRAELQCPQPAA
Sequence of Neurocan (Homo sapiens), O14594 (O14594 other isoform, or with tags, fused parts or gaps): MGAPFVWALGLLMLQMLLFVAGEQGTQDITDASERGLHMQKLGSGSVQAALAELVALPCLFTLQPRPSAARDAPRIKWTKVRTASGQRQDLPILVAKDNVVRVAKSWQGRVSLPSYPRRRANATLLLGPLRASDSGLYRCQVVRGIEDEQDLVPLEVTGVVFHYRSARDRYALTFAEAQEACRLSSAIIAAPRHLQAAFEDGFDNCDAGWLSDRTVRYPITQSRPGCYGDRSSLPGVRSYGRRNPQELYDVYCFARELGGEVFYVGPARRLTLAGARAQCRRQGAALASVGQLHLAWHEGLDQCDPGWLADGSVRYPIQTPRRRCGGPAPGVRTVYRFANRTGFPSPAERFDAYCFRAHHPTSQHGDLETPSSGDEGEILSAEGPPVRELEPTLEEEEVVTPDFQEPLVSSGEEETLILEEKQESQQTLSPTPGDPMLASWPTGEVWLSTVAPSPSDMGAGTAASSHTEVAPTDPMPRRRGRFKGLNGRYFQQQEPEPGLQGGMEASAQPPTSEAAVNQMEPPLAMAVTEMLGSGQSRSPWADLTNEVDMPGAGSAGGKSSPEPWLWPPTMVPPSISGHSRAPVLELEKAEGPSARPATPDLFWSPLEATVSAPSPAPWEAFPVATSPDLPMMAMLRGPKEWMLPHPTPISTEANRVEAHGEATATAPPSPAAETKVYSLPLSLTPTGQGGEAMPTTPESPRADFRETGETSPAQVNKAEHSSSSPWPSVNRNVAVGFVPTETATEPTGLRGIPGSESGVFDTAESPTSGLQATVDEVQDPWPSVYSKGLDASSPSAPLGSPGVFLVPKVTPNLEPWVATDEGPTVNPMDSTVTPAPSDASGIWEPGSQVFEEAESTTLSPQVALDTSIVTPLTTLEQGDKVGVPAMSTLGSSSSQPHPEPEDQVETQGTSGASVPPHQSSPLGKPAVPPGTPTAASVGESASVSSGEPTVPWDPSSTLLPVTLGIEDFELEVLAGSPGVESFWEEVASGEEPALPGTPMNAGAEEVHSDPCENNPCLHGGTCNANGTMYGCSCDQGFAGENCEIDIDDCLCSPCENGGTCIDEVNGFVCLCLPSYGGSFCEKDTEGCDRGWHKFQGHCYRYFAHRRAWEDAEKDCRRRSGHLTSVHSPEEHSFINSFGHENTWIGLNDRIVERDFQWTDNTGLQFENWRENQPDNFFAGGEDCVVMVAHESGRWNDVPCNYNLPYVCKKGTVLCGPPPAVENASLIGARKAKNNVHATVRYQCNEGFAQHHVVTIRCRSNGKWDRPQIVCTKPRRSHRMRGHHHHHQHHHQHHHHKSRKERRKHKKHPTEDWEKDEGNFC
Sequence of CHI3L1 (Homo sapiens), P36222 (P36222 whole entry): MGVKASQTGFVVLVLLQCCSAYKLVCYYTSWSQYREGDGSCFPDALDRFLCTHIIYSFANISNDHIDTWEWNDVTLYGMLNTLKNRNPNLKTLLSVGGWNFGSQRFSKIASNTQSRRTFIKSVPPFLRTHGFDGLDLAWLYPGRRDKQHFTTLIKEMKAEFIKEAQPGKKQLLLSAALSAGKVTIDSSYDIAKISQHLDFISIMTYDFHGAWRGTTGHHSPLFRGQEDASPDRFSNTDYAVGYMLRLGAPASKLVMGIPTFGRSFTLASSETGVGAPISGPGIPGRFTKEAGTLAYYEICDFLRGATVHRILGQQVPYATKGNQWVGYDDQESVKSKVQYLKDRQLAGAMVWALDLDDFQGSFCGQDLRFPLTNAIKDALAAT
Sequence of Avaren (Actinomycete K97) (chain, as listed by the source): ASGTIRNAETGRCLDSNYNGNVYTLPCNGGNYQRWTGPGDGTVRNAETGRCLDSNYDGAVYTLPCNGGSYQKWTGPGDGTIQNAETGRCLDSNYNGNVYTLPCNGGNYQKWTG
Sequence of PILRb (Mus musculus), Q2YSF2 (Q2YSF2 entry or part of it): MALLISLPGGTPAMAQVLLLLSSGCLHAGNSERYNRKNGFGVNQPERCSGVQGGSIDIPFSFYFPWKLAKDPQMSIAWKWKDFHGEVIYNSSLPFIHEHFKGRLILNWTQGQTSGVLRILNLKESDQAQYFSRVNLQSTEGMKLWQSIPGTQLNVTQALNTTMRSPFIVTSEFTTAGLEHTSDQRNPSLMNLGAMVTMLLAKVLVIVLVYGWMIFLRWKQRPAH
Sequence of Aggrecan (Rattus norvegicus), NP_071526 (chain, as listed by the source): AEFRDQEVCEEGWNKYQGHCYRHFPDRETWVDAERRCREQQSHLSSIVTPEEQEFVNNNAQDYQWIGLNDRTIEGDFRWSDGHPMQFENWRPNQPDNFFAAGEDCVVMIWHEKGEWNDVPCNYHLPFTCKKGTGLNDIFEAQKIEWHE
Sequence of Regenerating Gene IV (Homo sapiens), Q9BYZ8 (Q9BYZ8 whole entry, looked up): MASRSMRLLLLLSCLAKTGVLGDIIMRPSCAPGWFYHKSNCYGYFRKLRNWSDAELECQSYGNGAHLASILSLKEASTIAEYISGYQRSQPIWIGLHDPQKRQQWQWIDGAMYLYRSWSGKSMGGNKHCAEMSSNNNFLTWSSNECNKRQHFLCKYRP
Sequence of PILRa (Mus musculus), Q2YSF3 (Q2YSF3 entry or part of it): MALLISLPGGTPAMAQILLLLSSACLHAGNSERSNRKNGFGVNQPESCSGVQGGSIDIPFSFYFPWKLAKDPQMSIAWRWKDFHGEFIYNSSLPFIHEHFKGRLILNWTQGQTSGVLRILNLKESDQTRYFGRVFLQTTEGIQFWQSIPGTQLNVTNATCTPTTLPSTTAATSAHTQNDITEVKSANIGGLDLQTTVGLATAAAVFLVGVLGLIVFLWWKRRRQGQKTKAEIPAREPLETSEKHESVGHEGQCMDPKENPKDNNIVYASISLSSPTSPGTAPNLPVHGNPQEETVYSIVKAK

Regarding Neurocan (Homo sapiens), O14594, the “glycan array binding signal (z-score)” value is 0.267 in test [1] and -1.44 in test [2].

With C3b (Homo sapiens), P01024, the “glycan array binding signal (z-score)” value in test [3] is 0.107; in the test on Neu5Ac(a2-6)Gal(b1-4)Glc, -0.687.

Regarding PILRb (Mus musculus), Q2YSF2, the “glycan array binding signal (z-score)” value in test [4] is -0.349.

Regarding Avaren (Actinomycete K97), the “glycan array binding signal (z-score)” value in test [5] was -0.134; in test [3], -0.14.

Turning to MpAFP RI GFP (Marinomonas primoryensis), the “glycan array binding signal (z-score)” value in [6] is 0.092; in test [7] it was 3.43; in test [8], 1.36.

Consider Aggrecan (Rattus norvegicus), NP_071526, for which the “glycan array binding signal (z-score)” value in test [9] is -0.113.

As to PILRa (Mus musculus), Q2YSF3, the “glycan array binding signal (z-score)” value in test [3] was found to be 1.51.

CHI3L1 (Homo sapiens), P36222: the “glycan array binding signal (z-score)” value is -0.105 in [9] and -0.139 in test [3].

On to “Regenerating Gene IV (Homo sapiens), Q9BYZ8”, for which the “glycan array binding signal (z-score)” value in [4] was -0.335.

Take Siglec-8 (Homo sapiens), Q9NYZ4: the “glycan array binding signal (z-score)” value in test [2] is 0.008; in test [4] (mutation: R125K), -0.306.

For HARE (Homo sapiens), Q8WWQ8, the “glycan array binding signal (z-score)” value in test [9] was -0.057.
